Source: PubChem BioAssay (The Scripps Research Institute Molecular Screening Center)
CHRM4 antagonist: antagonists of human muscarinic M4 receptor (CHRM4); P08173; CHO-hM4 cells, ACh EC80, Fluo-8 calcium fluorescence; inhibition, % at 3 µM; actives 0.73% (n = 360,000); AID 624125;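 active = inhibition above its plate's cutoff, the mean inhibition of sample wells plus 3 SD, cut at about 27% in these data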;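 also: 0% = acetylcholine EC80 with DMSO and 100% = DMSO without agonist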
Target sequence (P08173 whole entry, looked up): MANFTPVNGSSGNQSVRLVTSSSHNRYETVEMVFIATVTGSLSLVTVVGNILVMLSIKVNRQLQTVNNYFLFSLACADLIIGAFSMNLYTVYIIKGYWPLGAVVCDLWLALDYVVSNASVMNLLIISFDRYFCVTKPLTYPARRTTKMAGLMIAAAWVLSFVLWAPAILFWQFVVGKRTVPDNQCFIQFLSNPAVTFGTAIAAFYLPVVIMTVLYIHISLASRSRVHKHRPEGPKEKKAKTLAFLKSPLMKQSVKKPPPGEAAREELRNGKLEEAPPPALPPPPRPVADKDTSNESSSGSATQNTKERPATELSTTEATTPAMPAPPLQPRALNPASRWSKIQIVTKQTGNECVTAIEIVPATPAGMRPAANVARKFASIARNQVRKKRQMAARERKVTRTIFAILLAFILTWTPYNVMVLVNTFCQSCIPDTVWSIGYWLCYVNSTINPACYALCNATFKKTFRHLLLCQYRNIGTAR
M4 PAM: positive allosteric modulators of human muscarinic M4 receptor; CHO-K1 hM4/Gqi5, Fluo-8 calcium fluorescence, ACh EC20; 0% = ACh EC20, 100% = maximal ACh; activation, % at 3 µM; actives 0.4% (n = 360,000);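 active = activation above its plate's cutoff, the mean activation of sample wells plus 3 SD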
CHRM1 antagonist: blocks human M1 muscarinic receptor; actives 1.3% (n = 360,000); CHO-K1 hM1, Fluo-8 calcium fluorescence, ACh EC80 antagonist; inhibition, % at 3 µM; P11229; AID 588852;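 active = percent inhibition above its own plate's cutoff, namely the mean of that plate's compound wells plus 3 SD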;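 also: peak over basal fluorescence ratio during 140 s after agonist addition; 0% = ACh EC80 plus DMSO and 100% = DMSO alone without agonist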
M1 PAM: potentiates human M1 receptor response to acetylcholine. P11229. CHO-K1 hM1, Fluo-8 calcium fluorescence, ACh EC20; 0% = ACh EC20, 100% = maximal ACh. activation, % at 3 µM. actives 0.088% (n = 360,000); in the data active = activation above about 19%, passing the limit was not always enough
CHRM4 agonist: agonists of human muscarinic M4 receptor (CHRM4); P08173; CHO-K1 hM4/Gqi5, Fluo-8 calcium fluorescence; vehicle 0%, full acetylcholine response 100%; activation, % at 3 µM; actives 0.14% (n = 360,000);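 active = activation above the run mean over all test wells plus 3 SD, cut at about 32% in these data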;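 also: peak over basal fluorescence ratio per well then scaled between controls; 0% = DMSO wells and 100% = acetylcholine at EC100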
CHRM1 agonist: activates human CHRM1 receptor | actives 0.33% (n = 360,000) | activation, % at 3 µM | CHO-K1 hM1, Fluo-8 calcium fluorescence, agonist mode; 0% DMSO, 100% acetylcholine EC100 | P11229;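 active = activation above the run's mean compound activation plus 3 SD, cut at about 16% in these data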;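 also: peak over basal fluorescence ratio within a 140 s kinetic read after compound addition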
* marks the source's active call; other numbers are inactive results; . = no result shown. Shown are actives, neighbours in structure and some others; about 2.2% of the full set was active somewhere.

SMILES	CHRM4 antagonist	M4 PAM	CHRM1 antagonist	M1 PAM	CHRM4 agonist	CHRM1 agonist
Cc1ccc(C)c(OCCC(=O)OCC(=O)NCc2ccccc2)c1	-1	-1	-10	10	1	-2
Cc1cc(C)c(NC(=O)CCCSc2nnc(N)s2)c(C)c1	8	-11	4	-1	1	0
Oc1ccc(Nc2nc3ccccc3nc2Nc2ccc(O)cc2)cc1	27*	-12	0	5	4	-1
O=C1NC[C@@H](CCCCN2C[C@H](Cc3ccc(O)cc3)N(CC3CCCCC3)C(=O)C2=O)N(Cc2ccccc2)C1=O	-11	5	.	.	37*	.
CS(=O)(=O)N1CCN(C/C=C/c2ccccc2)CC1	-5	19*	-14	6	1	15
CCOc1ccc(N2C(=O)C3C(c4ccc(OC)cc4OC)NC(CCSC)(C(=O)OC)C3C2=O)cc1 (stereo not given)	-7	4	-15	7	4	-2
COc1ccc(C(c2nnnn2C(C)(C)C)N2CCN(C/C=C/c3ccccc3)CC2)cc1 (stereo not given)	4	-9	29	-25	1	-5
Cc1cccc[n+]1CC(=O)Nc1ccc([N+](=O)[O-])cc1Cl	15	-9	36*	-12	0	-5
O=C(NCCCN1CCCC1=O)c1ccc2c(c1)NC(=O)c1ccccc1S2	-14	1	-11	3	0	-10
COc1ccccc1-c1cc(NC=O)c2ncc(-c3cccc(C(F)(F)F)c3)n2c1	-7	15	-24	31*	1	5
O=C(Nc1cccc(Br)c1)C1CCCC1	-4	14*	-17	7	0	-7
CC(C)C(NC(=O)c1ccc(C(C)(C)C)cc1)C(=O)NCc1ccccn1 (stereo not given)	-8	9	55*	-30	1	-8
Cc1cc(C)c(C#N)c(Oc2ccc(O)cc2)n1	1	-6	13	-8	-1	-1
Cc1nn2c(N3CCN(C)CC3)cc(C(C)(C)C)nc2c1-c1ccccc1	8	-10	10	-4	8	-4
CN(C)C(C)(C)/C=C/C(O)(c1ccccc1)c1ccccc1	70*	-16	100*	-26	7	-8
O=C(Nc1ccccc1O)c1cccc(NC(=O)c2ccco2)c1	8	-8	-2	4	4	0
O=C(N/N=C/c1cccc(O)c1)c1ccc(COc2ccccc2Br)cc1	-1	-9	-6	-3	1	4
CCC1CCc2sc(C(=O)NCC(c3ccccc3OC)N3CCCC3)cc2C1 (stereo not given)	9	-14	43*	-21	3	-6
CC(=NNc1nc2ccccc2s1)c1ccncn1	58*	-2	-5	11	23	0
COc1ccc(NS(=O)(=O)c2ccc3c(c2)OCCO3)cc1OC	-5	-4	26*	-13	15	2
c1ccc(-c2cc(CSc3nc4ccccc4[nH]3)on2)cc1	12	-7	21*	-19	10	4
COc1ccc(NC(=O)C2CCC(N3C(=O)C4C5C=CC(C5)C4C3=O)CC2)cc1 (stereo not given)	-11	-1	-6	3	4	-2
O=C(O)CNCC1COc2ccccc2O1 (stereo not given)	3	-3	-2	3	1	-2
CCOC(=O)[C@@H]1[C@H]2COc3cc(OC)ccc3[C@H]2N2C(=O)N(c3cccc(F)c3)C(=O)[C@@]12C	9	-1	31*	-18	0	0
O=C(c1ccc2c(c1)OCO2)C1CCCN(Cc2ccc(OC(F)F)cc2)C1 (stereo not given)	33*	-15	91*	-24	9	0
SMILES	CHRM4 antagonist	M4 PAM	CHRM1 antagonist	M1 PAM	CHRM4 agonist	CHRM1 agonist
Cc1cccnc1C(NC(=O)C1CCN(Cc2ccc(Oc3ccccc3)cc2)CC1)c1ccccc1 (stereo not given)	29*	-13	27*	-20	3	-9
OCCN1CCN(CC/C=C2/c3ccccc3Sc3ccc(C(F)(F)F)cc32)CC1	4	-13	36	-24	7	-5
CCn1c(C)c(C(C)=O)c(N2CCN(C(c3ccccc3)c3ccccc3)CC2)nc1=S	29*	-20	54*	-30	11	-7
CC(C)(C)c1ccc(C(=O)Nc2ccc(C(=O)N3CCCC3)cc2)cc1	11	-7	2	2	5	-5
C#CCOCCOCCOCCNc1nc(N2CCN(C(=O)CCCCCCCCCCNC(=O)[C@H]([C@@H](C)CC)n3cc(CCCCCN)nn3)CC2)nc(N2CCN(C(=O)CCCCCCCCCCNC(=O)[C@H]([C@@H](C)CC)n3cc(CCCCN=C(N)N)nn3)CC2)n1	14	-10	8	-6	-1	-11
COc1cc2c(cc1NC(=O)CN1C(=O)NC3(CCc4ccccc43)C1=O)oc1ccccc12 (stereo not given)	38*	3	0	3	12	-3
Cc1ccc(C(=O)Nc2nnc(Cc3ccccc3)s2)cc1	4	-7	9	4	18	-1
COc1ccc(/C=C(/C#N)C(=O)NC2CCCCC2)cc1Br	-6	1	-3	7	1	-2
CCn1c(C)cc2c(c1=O)C(c1ccc3c(c1)OCO3)C(C#N)=C(N)O2 (stereo not given)	30*	-13	66*	-34	1	-15
COCCN(C(=O)CCC(=O)Nc1cc(C)on1)C(C(=O)NC1CCCC1)c1ccccc1F (stereo not given)	75*	-20	-10	12	0	0
CCOC(=O)C1CCCN(C/C=C/c2ccccc2)C1 (stereo not given)	6	-9	56*	-27	1	-11
CCOc1ccc(S(=O)(=O)Nc2ccc(C(=O)NCC(c3ccco3)N(C)C)cc2)cc1 (stereo not given)	20	-15	32*	-20	3	-5
Cc1ccc(/C=C2\CCC3=C2OC(N)=C(C#N)C3c2ccc(C)cc2)cc1 (stereo not given)	30*	1	50*	-12	15	27*
COc1ccc(C2NC(=S)N3C(c4ccc(OC)cc4)NC(=S)N23)cc1 (stereo not given)	-2	17	-4	-3	1	-3
CCC(=O)c1cc(F)ccc1OCC(=O)N1CCN(c2ccc(F)cc2)CC1	-13	3	-6	4	10	-3
Cc1cccc(C2(c3cccc(C)c3)CC2C(=O)Nc2ccc([N+](=O)[O-])cc2O)c1 (stereo not given)	27*	-13	25	-15	7	-3
COc1ccc(CCNC(=O)C(=O)NCC2CCCN2S(=O)(=O)c2ccccc2)cc1 (stereo not given)	20	-14	29*	-9	19	0
